{"source": "PubChem BioAssay (NCATS)", "note": "Records with an inconclusive call do not appear. Unmarked numbers belong to inactive results. Active and inactive are the calls of the source. Calls follow the shape of the dose curve; as a rule, active = well fitted inhibition curve with a large enough effect; inconclusive = small, poorly fitted or top-dose-only effect; inactive = flat fitted curve, though single readings scatter. Potency is read from the fitted curve at half-maximal effect."}
{"system": "PC26", "assay": "qHTS profiling for inhibitors of Plasmodium falciparum proliferation (AID 504749); also: nearly all actives have a fitted effect of over 60% in size;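 as to activity, negative = inhibition: 0% = DMSO vehicle and full inhibition = artemisinin control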", "conditions": "P. falciparum in erythrocytes, SYBR Green DNA, 72 h; series mostly up to 28.7 µM; activity, negative = inhibition: at the top concentration", "summary_of_the_method": "(§1)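 SYBR Green fluorescence of parasite DNA, read after lysis and overnight dark incubation, measured growth over 72 h in erythrocyte culture at 0.3% parasitemia and 2.5% hematocrit. Data normalised to DMSO and 0.29 uM artemisinin, with plate-drift correction.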", "units": {"activity, negative = inhibition": "%"}}
{"smiles": "CC(C)(C)c1cc(O)ccc1O", "Potency": "12 µM (active)"}
{"smiles": "CCOC(=O)c1ccccc1C(=O)OCC", "activity, negative = inhibition": 1.29}
{"smiles": "c1ccc(C2(N3CCCC3)CCCCC2)cc1", "Potency": "13.5 µM (active)"}
{"smiles": "CCCC(C)(COC(N)=O)COC(=O)NC1CC1", "note": "(stereo not drawn)", "activity, negative = inhibition": 1.3}
{"smiles": "O=C(CS(=O)C(c1ccccc1)c1ccccc1)NO", "note": "(stereo not drawn)", "activity, negative = inhibition": 0.654}
{"smiles": "CC(N)Cc1ccc(O)cc1", "note": "(stereo not drawn)", "activity, negative = inhibition": -6.42}
{"smiles": "O=C(NCNC(=O)NC1C(=O)NC(=O)N1CO)NC1C(=O)NC(=O)N1CO", "note": "(stereo not drawn)", "activity, negative = inhibition": 3.25}
{"smiles": "O=Cc1ccco1", "activity, negative = inhibition": 1.23}
{"smiles": "O=C(NC(=O)c1c(F)cccc1F)Nc1ccc(Cl)c(Oc2ncc(C(F)(F)F)cc2Cl)c1", "activity, negative = inhibition": 7.64}
{"smiles": "C/C(=C\\c1csc(C)n1)[C@@H]1C[C@@H]2O[C@]2(C)CCC[C@H](C)[C@H](O)[C@@H](C)C(=O)C(C)(C)[C@@H](O)CC(=O)O1", "Potency": "0.0034 µM (active)"}
{"smiles": "CCC(C)(S(=O)(=O)CC)S(=O)(=O)CC", "activity, negative = inhibition": 5.16}
{"smiles": "CC12NC(Cc3ccccc31)c1ccccc12", "note": "(stereo not drawn)", "activity, negative = inhibition": -7.79}
{"smiles": "ClC(Cl)(Cl)Cl", "activity, negative = inhibition": -0.0715}
{"smiles": "COC([CH2][Hg])CNC(=O)c1ccccc1OCC(=O)O", "note": "(stereo not drawn)", "activity, negative = inhibition": 23.7}
{"smiles": "N#CC(C#N)=Cc1cc(O)c(O)c(O)c1", "Potency": "8.49 µM (active)"}
{"system": "PC49", "assay": "qHTS profiling for inhibitors of Plasmodium falciparum proliferation (AID 504749); also: nearly all actives have a fitted effect of over 60% in size;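 as to activity, negative = inhibition: 0% = DMSO vehicle and full inhibition = artemisinin control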", "conditions": "P. falciparum in erythrocytes, SYBR Green DNA, 72 h; series mostly up to 28.7 µM; activity, negative = inhibition: at the top concentration", "summary_of_the_method": "as §1"}
{"smiles": "F/C(COc1ccc2c(c1)[nH]c1ccccc12)=C1/CN2CCC1CC2", "Potency": "2.82 µM (active)"}
{"smiles": "CCOC(=O)c1ccccc1C(=O)OCC", "activity, negative = inhibition": "13%"}
{"smiles": "OC(c1ccccc1)(c1ccccc1)C1CN2CCC1CC2", "note": "(stereo not drawn)", "Potency": "1 µM (active)"}
{"smiles": "CCCC(C)(COC(N)=O)COC(=O)NC1CC1", "note": "(stereo not drawn)", "activity, negative = inhibition": "2.73%"}
{"smiles": "CCN(CC)C(=O)/C(Cl)=C(\\C)OP(=O)(OC)OC", "activity, negative = inhibition": "6.03%"}
{"smiles": "CN1[C@@H]2CC[C@H]1CC(OC1c3ccccc3CCc3ccccc31)C2", "note": "(stereo partly drawn)", "activity, negative = inhibition": "-25% [at 12.8 µM]"}
{"smiles": "CCCC(=O)OC(C(Cl)(Cl)Cl)P(=O)(OC)OC", "note": "(stereo not drawn)", "activity, negative = inhibition": "-30.4%"}
{"smiles": "CCOP(=O)(OCC)O/C(=C/Cl)c1ccc(Cl)cc1Cl", "activity, negative = inhibition": "-3.79%"}
{"smiles": "O=C(CS(=O)C(c1ccccc1)c1ccccc1)NO", "note": "(stereo not drawn)", "activity, negative = inhibition": "3.94%"}
{"smiles": "C=CCN=C=S", "activity, negative = inhibition": "8.77%"}
{"smiles": "CC(N)Cc1ccc(O)cc1", "note": "(stereo not drawn)", "activity, negative = inhibition": "-0.0411%"}
{"smiles": "O=C(NCNC(=O)NC1C(=O)NC(=O)N1CO)NC1C(=O)NC(=O)N1CO", "note": "(stereo not drawn)", "activity, negative = inhibition": "10.7%"}
{"smiles": "CCC1C(C)=NN=C(c2ccc(OC)c(OC)c2)c2cc(OC)c(OC)cc21", "note": "(stereo not drawn)", "activity, negative = inhibition": "-2.13%"}
{"smiles": "CCC1(c2ccccc2)C(=O)NC(=O)N(C)C1=O", "note": "(stereo not drawn)", "activity, negative = inhibition": "16.8%"}
{"smiles": "O=Cc1ccco1", "activity, negative = inhibition": "9.49%"}
{"smiles": "O=C(NC(=O)c1c(F)cccc1F)Nc1ccc(Cl)c(Oc2ncc(C(F)(F)F)cc2Cl)c1", "activity, negative = inhibition": "-10.5%"}
{"smiles": "O=c1c2ccccc2[se]n1-c1ccccc1", "activity, negative = inhibition": "-13.5%"}
{"smiles": "C[C@H]1CCC[C@H](O)CCCCCc2cc(O)cc(O)c2C(=O)O1", "activity, negative = inhibition": "-0.414%"}
{"smiles": "CCCN1CCCC2Cc3[nH]ncc3CC21", "note": "(stereo not drawn)", "activity, negative = inhibition": "-5.53%"}
{"smiles": "CCC(C)(S(=O)(=O)CC)S(=O)(=O)CC", "activity, negative = inhibition": "2.82%"}
{"smiles": "C[C@@H](Cc1ccccc1)NCCC(c1ccccc1)c1ccccc1", "activity, negative = inhibition": "-28.9% [at 12.8 µM]"}
{"smiles": "CC12NC(Cc3ccccc31)c1ccccc12", "note": "(stereo not drawn)", "activity, negative = inhibition": "-19.2%"}
{"smiles": "COc1ccc2c(c1OC)C(=O)OC2C1c2cc3c(cc2CCN1C)OCO3", "note": "(stereo not drawn)", "activity, negative = inhibition": "5.34%"}
{"smiles": "C=CCC1(C(C)CCC)C(=O)N=C(S)NC1=O", "note": "(stereo not drawn)", "activity, negative = inhibition": "7.04%"}
{"smiles": "CCOc1ccc2c3c1O[C@H]1[C@@H](O)C=C[C@H]4[C@@H](C2)N(C)CC[C@@]341", "activity, negative = inhibition": "5.49%"}
{"smiles": "CCCCCl", "activity, negative = inhibition": "8.23%"}
{"smiles": "ClC(Cl)(Cl)Cl", "activity, negative = inhibition": "17.7%"}
{"smiles": "COC([CH2][Hg])CNC(=O)c1ccccc1OCC(=O)O", "note": "(stereo not drawn)", "activity, negative = inhibition": "1.84%"}
{"system": "SC27B", "assay": "qHTS profiling for inhibitors of Plasmodium falciparum proliferation (AID 504749); also: nearly all actives have a fitted effect of over 60% in size;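 as to activity, negative = inhibition: 0% = DMSO vehicle and full inhibition = artemisinin control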", "conditions": "P. falciparum in erythrocytes, SYBR Green DNA, 72 h; series mostly up to 28.7 µM; activity, negative = inhibition: at the top concentration", "summary_of_the_method": "as §1"}
{"smiles": "CC(C)(C)c1cc(O)ccc1O", "Potency": "7.94 µM (active)"}
{"smiles": "F/C(COc1ccc2c(c1)[nH]c1ccccc12)=C1/CN2CCC1CC2", "Potency": "10 µM (active)"}
{"smiles": "CCOC(=O)c1ccccc1C(=O)OCC", "activity, negative = inhibition": "-2.51%"}
{"smiles": "OC(c1ccccc1)(c1ccccc1)C1CN2CCC1CC2", "note": "(stereo not drawn)", "activity, negative = inhibition": "-14.3%"}
{"smiles": "CCCC(C)(COC(N)=O)COC(=O)NC1CC1", "note": "(stereo not drawn)", "activity, negative = inhibition": "6.2%"}
{"smiles": "CCN(CC)C(=O)/C(Cl)=C(\\C)OP(=O)(OC)OC", "activity, negative = inhibition": "3.72%"}
{"smiles": "CCCC(=O)OC(C(Cl)(Cl)Cl)P(=O)(OC)OC", "note": "(stereo not drawn)", "activity, negative = inhibition": "-4.96%"}
{"smiles": "O=C(CS(=O)C(c1ccccc1)c1ccccc1)NO", "note": "(stereo not drawn)", "activity, negative = inhibition": "-2.13%"}
{"smiles": "C=CCN=C=S", "activity, negative = inhibition": "-2.7%"}
{"smiles": "CC(N)Cc1ccc(O)cc1", "note": "(stereo not drawn)", "activity, negative = inhibition": "-1.61%"}
{"smiles": "c1cc2c(c(NC3=NCCN3)c1)CCCC2", "activity, negative = inhibition": "-0.599%"}
{"smiles": "O=C(NCNC(=O)NC1C(=O)NC(=O)N1CO)NC1C(=O)NC(=O)N1CO", "note": "(stereo not drawn)", "activity, negative = inhibition": "1.22%"}
{"smiles": "CCC1C(C)=NN=C(c2ccc(OC)c(OC)c2)c2cc(OC)c(OC)cc21", "note": "(stereo not drawn)", "activity, negative = inhibition": "-20.8%"}
{"smiles": "O=Cc1ccco1", "activity, negative = inhibition": "4.37%"}
{"smiles": "O=C(NC(=O)c1c(F)cccc1F)Nc1ccc(Cl)c(Oc2ncc(C(F)(F)F)cc2Cl)c1", "activity, negative = inhibition": "-13.9%"}
{"smiles": "C/C(=C\\c1csc(C)n1)[C@@H]1C[C@@H]2O[C@]2(C)CCC[C@H](C)[C@H](O)[C@@H](C)C(=O)C(C)(C)[C@@H](O)CC(=O)O1", "Potency": "0.005 µM (active)"}
{"smiles": "CCCN1CCCC2Cc3[nH]ncc3CC21", "note": "(stereo not drawn)", "activity, negative = inhibition": "9.91%"}
{"smiles": "CCC(C)(S(=O)(=O)CC)S(=O)(=O)CC", "activity, negative = inhibition": "14.9%"}
{"smiles": "COc1ccc2c(c1OC)C(=O)OC2C1c2cc3c(cc2CCN1C)OCO3", "note": "(stereo not drawn)", "activity, negative = inhibition": "-0.948%"}
{"smiles": "C=CCC1(C(C)CCC)C(=O)N=C(S)NC1=O", "note": "(stereo not drawn)", "activity, negative = inhibition": "4.77%"}
{"smiles": "CCOc1ccc2c3c1O[C@H]1[C@@H](O)C=C[C@H]4[C@@H](C2)N(C)CC[C@@]341", "activity, negative = inhibition": "-0.0432%"}
{"smiles": "CCCCCl", "activity, negative = inhibition": "2.64%"}
{"smiles": "CCC(=O)O[C@@](Cc1ccccc1)(c1ccccc1)[C@@H](C)CN(C)C", "activity, negative = inhibition": "-16.5% [at 12.8 µM]"}
{"smiles": "ClC(Cl)(Cl)Cl", "activity, negative = inhibition": "-0.836%"}
{"smiles": "COC([CH2][Hg])CNC(=O)c1ccccc1OCC(=O)O", "note": "(stereo not drawn)", "activity, negative = inhibition": "-1.18%"}
